Experimental data published in PubChem BioAssay (NCATS).
Where “and” joins values, the source holds several entries; their conditions need not be identical. Identical values can stand only once. Results filed as inconclusive are left out. More than one record can exist for a structure, and the calls need not agree. Calls of active or inactive are those of the source. Calls follow the shape of the dose curve; as a rule, active = well fitted curve in the direction sought with a large enough effect; inconclusive = small, poorly fitted or top-dose-only effect, or another doubt; inactive = no such curve, though single readings can be large; an effect the other way counts as inactive or inconclusive.

Assays:
HEK293 = assay: Cytotoxic Profiling of Annotated Libraries Using Quantitative High-Throughput Screening (AID 1296008); settings: Five cell lines viability, CellTiter-Glo ATP luminescence, 48-72 h; max response: hits give low values; also: nearly all actives have a fitted effect of over 60% in size; also: potency is read from the fitted curve at half-maximal effect
How it was run: (§1)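 Cells exposed to compounds for 48 or 72 hr at 37 degrees Celsius. Viability read as ATP-coupled luminescence with CellTiter-Glo after 10 min at room temperature.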

HaCat [1] = assay: as above; settings: Five cell lines viability, CellTiter-Glo ATP luminescence, 48-72 h; max response: hits give low values
How it was run: as §1

KB-3-1 = assay: as above; settings: Five cell lines viability, CellTiter-Glo ATP luminescence, 48-72 h; max response: hits give low values
How it was run: as §1

NIH3T3 [2] = assay: as above; settings: Five cell lines viability, CellTiter-Glo ATP luminescence, 48-72 h; max response: hits give low values
How it was run: as §1

HACAT [3] = assay: qHTS assay to identify novel small-molecules to repurpose for Merkel cell carcinoma treatment (AID 1296009); settings: MCC and control cell lines, CellTiter-Glo viability, 72 h; series mostly up to 44.8 µM; also: nearly all actives have a fitted effect of over 60% in size; also: potency is read from the fitted curve at half-maximal effect
How it was run: (§2)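 Dose-response viability screen; 72 hr exposure at 37 degree celsius; CellTiter-Glo added, 10 min room temperature, luminescence read; RLUs scaled between no-cell and DMSO wells.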

HEK293T [4] = assay: as above; settings: MCC and control cell lines, CellTiter-Glo viability, 72 h; at 44.8 µM (top of the series) unless noted
How it was run: as §2

MCC-13 = assay: as above; settings: MCC and control cell lines, CellTiter-Glo viability, 72 h; series mostly up to 46 µM
How it was run: as §2

MCC-26 = assay: as above; settings: MCC and control cell lines, CellTiter-Glo viability, 72 h; series mostly up to 46 µM
How it was run: as §2

MKL-1 = assay: as above; settings: MCC and control cell lines, CellTiter-Glo viability, 72 h; series mostly up to 46 µM
How it was run: as §2

MKL-2 = assay: as above; settings: MCC and control cell lines, CellTiter-Glo viability, 72 h; series mostly up to 46 µM
How it was run: as §2

NIH3T3 [5] = assay: as above; settings: MCC and control cell lines, CellTiter-Glo viability, 72 h; at 44.8 µM (top of the series) unless noted
How it was run: as §2

UISO = assay: as above; settings: MCC and control cell lines, CellTiter-Glo viability, 72 h; series mostly up to 46 µM
How it was run: as §2

WaGa = assay: as above; settings: MCC and control cell lines, CellTiter-Glo viability, 72 h; series mostly up to 46 µM
How it was run: as §2

C33A = assay: Primary qHTS to identify gynecologic anti-cancer compounds using libraries of approved drugs and bioactive compounds (AID 1345084); settings: Gynecologic cancer cell panel viability, ATPlite luminescence, 48 h; series mostly up to 57.5 µM; also: nearly all actives have a fitted effect of over 55% in size
How it was run: (§3)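 48 h compound exposure at 37 C, 5% CO2; five-point qHTS. ATPlite luminescence readout of cell ATP.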

CASKI = assay: as above; settings: Gynecologic cancer cell panel viability, ATPlite luminescence, 48 h; series mostly up to 57.5 µM
How it was run: as §3

Es-2 = assay: as above; settings: Gynecologic cancer cell panel viability, ATPlite luminescence, 48 h; series mostly up to 57.5 µM
How it was run: as §3

HeLa = assay: as above; settings: Gynecologic cancer cell panel viability, ATPlite luminescence, 48 h; series mostly up to 57.5 µM
How it was run: as §3

Hek293T [6] = assay: as above; settings: Gynecologic cancer cell panel viability, ATPlite luminescence, 48 h, control line for the selectivity index; series mostly up to 57.5 µM
How it was run: as §3

JEG-3 = assay: as above; settings: Gynecologic cancer cell panel viability, ATPlite luminescence, 48 h; series mostly up to 57.5 µM
How it was run: as §3

CAOV3 = assay: as above; settings: Gynecologic cancer cell panel viability, ATPlite luminescence, 48 h; series mostly up to 57.5 µM
How it was run: as §3
% is scaled to controls: 0 for no effect and ±100 for the full control effect.

CCCn1c(=O)c2[nH]c(-c3cnn(Cc4cccc(C(F)(F)F)c4)c3)nc2n(CC)c1=O
inactive: outcome (HEK293) | max response (HaCat [1]) -0.725% | outcome (HaCat [1]) | max response (KB-3-1) 0.919% | outcome (KB-3-1) | max response (NIH3T3 [2]) 1.05% | outcome (NIH3T3 [2]) | Potency (HACAT [3]) | outcome (HEK293T [4]) | Potency (MCC-13) | Potency (MCC-26) | Potency (MKL-1) | Potency (MKL-2) | outcome (NIH3T3 [5]) | Potency (UISO) | Potency (WaGa) | Potency (C33A) | Potency (CASKI) | Potency (Es-2) | Potency (HeLa) | Potency (Hek293T [6]) | Potency (JEG-3)

CCc1cc2c(cc1N1CCC(N3CCOCC3)CC1)C(C)(C)c1[nH]c3cc(C#N)ccc3c1C2=O
active: Potency (HEK293) 3.17 µM
inactive: max response (HEK293) -78.7% | max response (HaCat [1]) -16.1% and -0.553% | max response (KB-3-1) -32% and 1.82% | max response (NIH3T3 [2]) -45.1% and -2.9% | Potency (MCC-13) | Potency (MCC-26) | Potency (MKL-1) | Potency (UISO) | Potency (WaGa) | Potency (C33A) | Potency (CASKI) | Potency (Es-2) | Potency (HeLa) | Potency (Hek293T [6]) | Potency (JEG-3)

N#CCNC(=O)c1ccc(-c2ccnc(Nc3ccc(N4CCOCC4)cc3)n2)cc1
active: Potency (HEK293) 18.7 µM and 23.1 µM | Potency (HaCat [1]) 13 µM | Potency (KB-3-1) 11.8 µM and 18.4 µM | Potency (NIH3T3 [2]) 5.26 µM and 4.11 µM | Potency (UISO) 14.8 µM
inactive: max response (HaCat [1]) -43.7% | Potency (C33A) | Potency (CASKI) | Potency (HeLa)

Nc1ncnc2c1c(-c1cccc(OCc3ccccc3)c1)cn2C1CC(CN2CCCC2)C1 (configuration not stated)
inactive: max response (HaCat [1]) -11.4% | outcome (HaCat [1]) | Potency (HACAT [3]) | Potency (MCC-13) | Potency (C33A) | Potency (Es-2)
active: Potency (HEK293) 13.2 µM and 5.17 µM | Potency (KB-3-1) 18.7 µM | Potency (NIH3T3 [2]) 14.8 µM and 16.4 µM | Potency (UISO) 10.5 µM

Cc1ccc(NC(=O)C2(c3ccc4c(c3)OC(F)(F)O4)CC2)nc1-c1cccc(C(=O)O)c1
active: Potency (HEK293) 0.0372 µM | Potency (HaCat [1]) 0.418 µM | Potency (KB-3-1) 0.0526 µM | Potency (NIH3T3 [2]) 0.0935 µM | Potency (MCC-13) 1.18 µM | Potency (MCC-26) 0.833 µM | Potency (MKL-2) 0.0264 µM
inactive: outcome (HEK293) | max response (HaCat [1]) -0.152% | outcome (KB-3-1) | outcome (NIH3T3 [2]) | outcome (HEK293T [4]) | outcome (NIH3T3 [5]) | Potency (C33A) | Potency (CASKI) | Potency (Es-2) | Potency (HeLa) | Potency (Hek293T [6]) | Potency (JEG-3)

CN(C)CC(C)(C)CNc1nn2c(-c3ccccc3)nnc2cc1C1CCC1
inactive: outcome (HEK293) | max response (HaCat [1]) -29.4% and -5.55% | max response (KB-3-1) 9% | outcome (KB-3-1) | max response (NIH3T3 [2]) -0.774% | outcome (HEK293T [4]) | Potency (MCC-13) | Potency (MCC-26) | Potency (C33A) | Potency (CASKI) | Potency (Es-2) | Potency (HeLa) | Potency (Hek293T [6]) | Potency (JEG-3)
active: Potency (HEK293) 4.18 µM | Potency (MKL-1) 0.935 µM | Potency (WaGa) 0.662 µM

CC1(O)CC(c2nc(-c3ccc4ccc(-c5ccccc5)nc4c3)c3c(N)nccn23)C1 (configuration not stated)
active: Potency (HEK293) 4.69 µM | Potency (NIH3T3 [2]) 16.6 µM | Potency (UISO) 0.662 µM
inactive: max response (HaCat [1]) -1.26% | outcome (HaCat [1]) | Potency (HACAT [3]) | Potency (MCC-13) | Potency (MCC-26) | Potency (C33A) | Potency (CAOV3) | Potency (CASKI) | Potency (Es-2) | Potency (Hek293T [6]) | Potency (JEG-3)

Cc1c(Cn2c(C)nc3c(C(=O)O)cc(N4CCOCC4)cc32)cccc1C(F)(F)F
inactive: max response (HEK293) -8.46% | outcome (HEK293) | outcome (HaCat [1]) | max response (KB-3-1) 6.95% | outcome (KB-3-1) | max response (NIH3T3 [2]) 3.21% and -3.58% | Potency (HACAT [3]) | outcome (HEK293T [4]) | Potency (MCC-13) | Potency (MCC-26) | Potency (MKL-1) | Potency (MKL-2) | Potency (UISO) | Potency (WaGa) | Potency (C33A) | Potency (CAOV3) | Potency (CASKI) | Potency (Es-2) | Potency (HeLa) | Potency (Hek293T [6]) | Potency (JEG-3)

O=c1c2ccccc2nc2n1CCc1c-2[nH]c2ccccc12
inactive: max response (HEK293) -12.5% | max response (HaCat [1]) -7.58% | outcome (HaCat [1]) | max response (KB-3-1) 4.3% and 8.09% | max response (NIH3T3 [2]) 0.849% and 0.542% | Potency (HACAT [3]) | Potency (MCC-13) | Potency (MCC-26) | Potency (MKL-1) | Potency (MKL-2) | Potency (WaGa) | Potency (C33A) | Potency (CAOV3) | Potency (CASKI) | Potency (Es-2) | Potency (HeLa) | Potency (Hek293T [6]) | Potency (JEG-3)

CNC(=O)c1c(F)cccc1Nc1nc(Nc2cc3c(cc2OC)CCN3C(=O)CN(C)C)nc2[nH]ccc12
inactive: outcome (HaCat [1]) | Potency (HACAT [3]) | Potency (C33A) | Potency (CASKI) | Potency (Es-2) | Potency (HeLa) | Potency (Hek293T [6]) | Potency (JEG-3)
active: Potency (HEK293) 4.18 µM and 13 µM | Potency (HaCat [1]) 18.4 µM | Potency (NIH3T3 [2]) 7.31 µM | Potency (MCC-26) 23.5 µM | Potency (MKL-1) 18.7 µM | Potency (MKL-2) 5.9 µM | Potency (UISO) 5.9 µM | Potency (WaGa) 18.7 µM

CCOc1ccccc1OCCNC(C)Cc1ccc(OC)c(S(N)(=O)=O)c1 (configuration not stated)
inactive: max response (HEK293) -25.2% | max response (HaCat [1]) -9.05% | outcome (HaCat [1]) | max response (KB-3-1) 7.71% | outcome (KB-3-1) | max response (NIH3T3 [2]) -0.288% | outcome (NIH3T3 [2]) | Potency (HACAT [3]) | Potency (MCC-13) | Potency (MKL-1) | Potency (MKL-2) | outcome (NIH3T3 [5]) | Potency (UISO) | Potency (WaGa) | Potency (C33A) | Potency (CASKI) | Potency (Es-2) | Potency (HeLa) | Potency (Hek293T [6]) | Potency (JEG-3)
